Assay outcomes: PubChem BioAssay, National Center for Advancing Translational Sciences (NCATS)
Gal4-VP16 FLuc: counter-screen for ROR gamma inhibitors: Gal4-VP16 reporter; Drosophila S2 Gal4-VP16 UAS-luciferase, luminescence, 20 h; Potency, µM (highest dose often 53.6 µM), inactives show at the top dose activity, negative = inhibition, most hits filed as inhibitors; AID 2546; hit rate 3.5% among 310,000;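 also: Gal4-VP16 expression switched on by copper sulfate through the metallothionein promoter; nearly all actives have a fitted effect of over 50% in size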
Tau fibril ThT: blocks human tau fibril formation measured by thioflavin T; P10636; recombinant tau K18 P301L, heparin-induced fibrillization, ThT fluorescence; Potency, µM (doses to about 57.4 µM), for the others: at the top dose activity, negative = inhibition, usual class: inhibitors; hit rate 2.1% among 270,000; AID 1460; also: nearly all actives have a fitted effect of over 55% in size
Target sequence (P10636 561-689 P618L limits assumed): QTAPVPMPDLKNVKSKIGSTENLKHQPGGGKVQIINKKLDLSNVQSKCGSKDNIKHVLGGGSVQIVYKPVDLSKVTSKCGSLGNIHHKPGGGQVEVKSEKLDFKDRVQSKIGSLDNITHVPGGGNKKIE
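Using a mix of unlabeled (15 uM) and Alexa 594-labeled (0.24 uM) tau K18 P301L, heparin-triggered fibrillization over 6 hr at 37 C was scored by ThT fluorescence.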
Tau fluor counter: counter-screen for tau fibril formation inhibitors; tau K18 P301L Alexa594 fluorescence, heparin fibrillization; Potency, µM (series often up to 57.7 µM), without a hit: at the top dose activity change, negative = decrease; hit rate 0.93% among 280,000; also: nearly all actives have a fitted effect of over 55% in size
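Human tau K18 P301L (15 uM unlabeled, 0.24 uM Alexa 594-labeled) in 100 mM sodium acetate pH 7 with 20 uM heparin, 6 hr at 37 C. ThT 30 uM added, 1 hr ambient; Alexa 594 FP and total fluorescence read at 555/632 nm.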
Tau fibril FP: blocks human tau fibril formation measured by polarization; Potency, µM (top dose mostly 57.7 µM), for inactives: at the highest dose activity, negative = inhibition, most hits filed as inhibitors; P10636; AID 1468; K18 P301L tau heparin fibrillization, Alexa594 FP, 6 h; hit rate 0.39% among 280,000; also: nearly all actives have a fitted effect of over 55% in size
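K18 P301L tau (15 uM unlabeled/0.24 uM Alexa 594-labeled, final) + compound + heparin 20 uM final; 100 mM NaOAc pH 7; 6 hr 37 C; ThT 30 uM final added, 1 hr RT; FP ex 555/em 632 nm.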
RORgamma inh: ROR gamma (mouse) transcription inhibition | P51450 | Drosophila S2 Gal4-RORgamma UAS-luciferase reporter, 20 h | Potency, µM (series often up to 53.6 µM), for inactives: at the top dose activity change, negative = inhibition, hits mostly inhibitors | hit rate 5.4% among 310,000 | AID 2551; also: nearly all actives have a fitted effect of over 60% in size
Target sequence (P51450 whole entry, looked up, the tested form may be a part): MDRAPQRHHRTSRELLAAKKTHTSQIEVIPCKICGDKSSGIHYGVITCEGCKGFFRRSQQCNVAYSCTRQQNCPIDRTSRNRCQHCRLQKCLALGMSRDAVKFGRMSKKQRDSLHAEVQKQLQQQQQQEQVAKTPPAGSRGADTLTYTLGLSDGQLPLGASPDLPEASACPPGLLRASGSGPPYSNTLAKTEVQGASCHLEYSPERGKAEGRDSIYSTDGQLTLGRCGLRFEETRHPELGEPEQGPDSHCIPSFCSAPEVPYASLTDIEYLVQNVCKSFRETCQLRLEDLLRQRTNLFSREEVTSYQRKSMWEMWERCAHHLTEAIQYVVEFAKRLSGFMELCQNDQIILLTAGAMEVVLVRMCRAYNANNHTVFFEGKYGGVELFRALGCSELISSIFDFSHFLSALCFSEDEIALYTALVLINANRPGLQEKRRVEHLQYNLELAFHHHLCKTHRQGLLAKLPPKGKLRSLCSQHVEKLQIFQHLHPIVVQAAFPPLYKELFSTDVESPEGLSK
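A Gal4/UAS one-hybrid system in insect cells: metallothionein-promoter Gal4–ROR gamma fusion plus Photinus luciferase reporter. Copper sulfate 700 uM final, 20 hr ambient incubation, luminescent detection after 10 min with reagent.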
The depositor's hits bear a star; ? = inconclusive; · = not tested or not shown; [ ] = remark or other dose. Rows were chosen to be rich in hits. Some 7.3% of all compounds tested hit in one or more screens of this group. Calls follow the shape of the dose curve; as a rule, active = well fitted curve in the direction sought with a large enough effect; inconclusive = small, poorly fitted or top-dose-only effect, or another doubt; inactive = no such curve, though single readings can be large; an effect the other way counts as inactive or inconclusive. % is scaled to controls: 0 for no effect and ±100 for the full control effect; potency is read from the fitted curve at half-maximal effect.

SMILES | Gal4-VP16 FLuc | Tau fibril ThT | Tau fluor counter | Tau fibril FP | RORgamma inh
CC(C)(C)OC(=O)[C@H](Cc1ccccc1)NC(=O)c1nc[nH]c1C(=O)N[C@@H](Cc1ccccc1)C(=O)OC(C)(C)C | ? | -6% | -19% | ? | 7.9µM*
CCOc1ccccc1NC(=O)Cn1cc(C(=O)c2ccc(Cl)cc2)c(=O)c2ccc(C)nc21 | · | ? | -19% | ? | ·
CC(=O)c1cccc(-n2c(=O)c3c4c(sc3n(CC(=O)c3ccc(Cl)cc3)c2=O)CN(C(C)=O)CC4)c1 | · | 0% | -13% | 1% | ·
COc1ccc(OC)c(/C=N/NC(=O)c2cc[n+](CC(=O)c3ccccc3)cc2)c1 | 1% | 11µM* | ? | -7% | -9%
Cc1cccc(-n2c(=O)c3c(c4cc(C)ccc4n3C)n(Cc3ccccc3F)c2=O)c1 | · | 8% | 5% | 0% | ·
COc1ccc(-c2onc(C)c2C)cc1S(=O)(=O)N1CCc2ccccc21 | · | -16% | ? | -7% | ·
Cc1c2cc(O)c(=O)cc-2oc2cc(O)c(O)cc12 | ? | 3.2µM* | 10µM*[quencher] | 10µM* | ?
CCC(C)NC(=O)CSc1nc2ccc(N3CCOCC3)cc2c(=O)n1CCc1ccccc1 (centres undefined) | ? | -12% | -23% | 7% | 7.9µM*
NS(=O)(=O)c1ccc(NC(=O)COC(=O)CNC(=O)C23CC4CC(CC(C4)C2)C3)cc1 | -11% | 2% | 0% | 5% | 0%
COc1c(C)cccc1C(=O)Nc1ccc(OCC(=O)N2CCOCC2)cc1C | ? | · | · | · | 1.8µM*
Fc1ccccc1/C=N/n1c(C2CCCCC2)n[nH]c1=S | ? | · | · | · | 11µM*
Cc1ccccc1CNC(=O)C(C)n1nc(C)n2c(cc3occc32)c1=O (centres undefined) | · | -14% | -17% | -2% | ·
COc1cc(NC(=O)CSc2ncnc3c2cnn3Cc2ccccc2)cc(OC)c1 | 6% | -13% | ? | ? | 1%
CN(C)c1ccc2c(-c3ccccc3)c3ccc(=[N+](C)C)cc-3oc2c1 | 3.2µM* | · | · | · | ?
CCOc1ccc(/C=N/NC(=S)NC2CC3CCC2C3)cc1 (centres undefined) | ? | ? | -12% | -3% | 5µM*
CCOC(=O)c1c(C)[nH]c(C2=NNC(=NC3CC3)SC2)c1C | ? | 16µM* | ? | ? | ?
CSc1nnc(C(C)(C)C)c(=O)n1/N=C/c1ccccc1 | 7% | -7% | -12% | -10% | 17%
Cc1[nH]n2c(=O)c3c(nc2c1-c1cccc2ccccc12)CCC3 | ? | -16% | 2% | 9% | 13µM*
CCn1cc(C(=O)O)c(=O)c2cc(F)c(N3CCN(C(=S)NC(=O)c4ccc(F)c(F)c4)CC3)cc21 | ? | 1% | -9% | 4% | ?
CNc1c(C(=O)O)ccc2c1C(=O)c1ccccc1C2=O | ? | ? | -17% | 4% | -22%
CC(C)c1ccc(O)c(NC(=O)c2cccnc2)c1 | 7% | 1% | -9% | 3% | ?
S=C1SCN(CC2CC2)CN1CC1CC1 | 7.1µM* | · | 3% | -18% | 7.9µM*
CC(C)[n+]1ccn(C2=C([O-])c3ccccc3C(=O)/C2=N\S(=O)(=O)c2ccccc2)c1 | ? | ? | -10% | -10% | -38%
Cc1nc(C/C(=N\Nc2ccccc2)c2ccc(O)cc2O)cs1 | -25% | ? | 25µM*[quencher] | -5% | -2%
O=C1c2ccc([N+](=O)[O-])cc2C(=O)N1Cc1cccnc1 | -27% | · | · | · | 1.3µM*
SMILES | Gal4-VP16 FLuc | Tau fibril ThT | Tau fluor counter | Tau fibril FP | RORgamma inh
O=C(OCc1nnc(-c2ccc(Cl)cc2)o1)c1ccc(O)cc1 | 4% | ? | -26% | -4% | 17%
COc1ccc(C(=O)Nc2ccc(Cl)c(S(=O)(=O)Nc3ccccc3OC)c2)cc1 | ? | 7% | ? | ? | 6%
Cc1cc(C)c(C(=O)COc2cccnc2[N+](=O)[O-])cc1C | ? | 14µM* | ? | ? | ?
CSc1cccc(NC(=O)CN2C(=O)c3ccccc3S2(=O)=O)c1 | 13µM* | -7% | -18% | -7% | -27%
COC(=O)c1c(N)n(-c2ccc(NC(C)=O)cc2)c2nc3ccccc3nc12 | 5% | ? | -8% | 12% | 14%
S=C(CN1CCCC1=S)NCCc1ccccc1 | ? | -5% | -4% | 5% | 7.9µM*
CCc1nnc(NC(=O)c2cc(S(=O)(=O)N3CCN(c4ccccc4)CC3)ccc2Cl)s1 | 1% | -15% | -12% | -1% | -26%
CCCCC(=O)Nc1nnc(CCc2ccccc2)s1 | -14% | · | · | · | -43%
CC1CC=CC2C1C(=O)N(Cc1ccccc1)C2c1ccc(C(F)(F)F)cc1 (centres undefined) | ? | · | · | · | 44%
Cn1nc(-c2ccccc2)cc1NC(=O)Nc1ccc(C(C)(C)C)cc1 | 9% | 0% | 13µM*[quencher] | 28µM* | 28%
CC1(C)CC(=O)C/C(=N/Nc2nc3ccccc3s2)C1 | 23% | ? | ? | ? | 8.9µM*
N#CC1=C(N)Oc2n[nH]c(-c3cccnc3)c2C1c1ccc([N+](=O)[O-])o1 (centres undefined) | ? | 13µM* | ? | ? | 6.3µM*
O=C(NCCCN1CCCC1=O)c1cccc(S(=O)(=O)N2CCN(c3ccccc3)CC2)c1 | 6% | · | · | · | -25%
COc1ccc(Cl)cc1NC(=O)CSC1=Nc2ccccc2C2=NC(CC(=O)NCc3ccc4c(c3)OCO4)C(=O)N12 (centres undefined) | · | ? | -17% | ? | ·
COc1ccc(NS(=O)(=O)c2cc(NC(=O)/C=C/c3cccs3)ccc2N2CCOCC2)cc1 | 1% | -9% | 16µM*[quencher] | 4% | 31%
COC(=O)CCCC1=CC2=CC(=O)C(C)(OC(=O)c3cccs3)C(=O)C2=CN1Cc1ccco1 (centres undefined) | -8% | ? | -3%[11.6 µM] | -1%[11.6 µM] | -2%
CCN1c2ccccc2-c2nc3ccccc3n2C1c1ccco1 (centres undefined) | ? | ? | -27% | -3% | 16µM*
Cn1cccc1C(C#N)c1ncc(C(F)(F)F)cc1Cl (centres undefined) | 5% | ? | -15% | 1% | -29%
COc1ccc(N(C(=O)CCl)C(C(=O)NCCc2ccccc2)c2cccs2)cc1Cl (centres undefined) | -82% | ? | -10% | 10% | 11µM*
O=C(NCC(c1cccnc1)N1CCN(Cc2ccccc2)CC1)C(=O)Nc1ccc(Cl)cc1 (centres undefined) | · | -2% | -12% | -3% | ·
O=C(NC(=S)Nc1ccccc1[N+](=O)[O-])c1cncc(Br)c1 | 5.6µM* | · | · | · | 7.1µM*
COc1cccc(NC(=O)Cn2nc3c4ccccc4n(Cc4cccc(F)c4)cc-3c2=O)c1 | · | -15% | -21% | -8% | ·
COc1cc2nc(N3CCN(C(=O)OCc4ccccc4)C(C(=O)NC(C)(C)C)C3)nc(N)c2cc1OC (centres undefined) | · | -13% | ? | 4% | ·
O=C(Nc1ccc(-n2cccn2)cc1)C1CCCCN1Cc1cccc2c1OCO2 (centres undefined) | -4% | · | · | · | 9%
COc1cccc(NC(=S)N2CCN(Cc3ccccc3)CC2)c1 | 20µM* | -2% | -1% | 7% | ?
CCN(CC)c1ccc2nc3c(=O)n(C)c(=O)n(C)c3nc2c1 | · | 16µM* | ? | ? | ·
Oc1ccc(/C=N/Nc2cc(N3CCOCC3)nc(N3CCOCC3)n2)cc1O | ? | ? | ? | -5% | -1%
Cc1nc(SC2CC(=O)N(c3cc(Cl)cc(Cl)c3)C2=O)nc2c1CCCC2 (centres undefined) | -2% | ? | -13% | 12% | 25%
CCS(=O)(=O)C1=NN2C(=N)/C(=C\c3ccc(SCc4ccco4)o3)C(=O)N=C2S1 | 6% | 14µM* | ? | -21% | -24%
O=c1c2c(-c3cccs3)csc2ncn1-c1ccc(Br)cc1 | -13% | -7% | -16% | -2% | 9%
